Most compounds without a hit are left out; they make up all but 11% or so of the library.
Tau fibril FP = tau fibrillization inhibition (FP); K18 P301L tau heparin fibrillization, Alexa594 FP, 6 h; Potency, µM (doses to about 57.7 µM), without a hit: at the top dose activity, negative = inhibition, hits mostly inhibitors; 280,000 tested, 0.39% active; AID 1468; note: potency is the fitted concentration of half-maximal effect; nearly all actives have a fitted effect of over 55% in size
Target sequence (P10636 561-689 P618L limits assumed): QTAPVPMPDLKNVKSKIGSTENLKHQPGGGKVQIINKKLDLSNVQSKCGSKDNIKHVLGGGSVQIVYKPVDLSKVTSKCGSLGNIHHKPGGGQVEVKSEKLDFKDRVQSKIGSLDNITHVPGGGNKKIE
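K18 P301L tau (15 uM unlabeled/0.24 uM Alexa 594-labeled, final) + compound + heparin 20 uM final; 100 mM NaOAc pH 7; 6 hr 37 C; ThT 30 uM final added, 1 hr RT; FP ex 555/em 632 nm.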
Coupling enz = inhibits coupling enzyme system, counter-screen for aldolase hits. activity change, negative = inhibition, % at 58.2 µM, hits read low. coupling enzyme system counterscreen, AmpLite Red fluorescence. 290,000 tested, 0.67% active; in the data active = activity change below about -30%
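Activity here indicates interference with the coupling reaction, not aldolase inhibition. Compounds at 57.5 uM final met coupling enzymes for 10 min at RT; substrate and AmpLite Red detection followed, with a 525/598 nm fluorescence read after 20 min.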
G9a block = inhibitors of human histone lysine methyltransferase G9a. Q96KQ7. G9a H3K9 monomethylation, AlphaScreen, 2 h. Potency, µM (top dose mostly 102 µM), for the others: at the top dose activity, negative = inhibition, actives largely listed as inhibitors. 350,000 tested, 8.8% active; note: potency is the fitted concentration of half-maximal effect; nearly all actives have a fitted effect of over 75% in size
Target sequence (Q96KQ7 913-1193 limits assumed): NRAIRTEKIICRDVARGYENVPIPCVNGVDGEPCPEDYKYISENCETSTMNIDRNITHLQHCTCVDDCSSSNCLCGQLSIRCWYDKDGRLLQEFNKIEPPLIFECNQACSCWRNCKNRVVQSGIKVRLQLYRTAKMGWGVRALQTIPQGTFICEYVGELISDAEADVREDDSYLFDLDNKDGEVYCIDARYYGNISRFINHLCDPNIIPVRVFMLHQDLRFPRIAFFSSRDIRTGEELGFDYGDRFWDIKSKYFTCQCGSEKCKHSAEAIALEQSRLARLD
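Readings reflect AlphaScreen signal from monomethyl-H3K9 antibody detection. HMT at 20 nM; substrate b-H3K9 500 nM; cofactor SAM 20 uM; 2 h RT reaction; compounds tested as titrations in qHTS with 15 min preincubation.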
Tau fluor counter = counter-screen for tau fibril formation inhibitors; tau K18 P301L Alexa594 fluorescence, heparin fibrillization; 280,000 tested, 0.93% active; Potency, µM (highest dose often 57.7 µM), without a hit: top-dose activity change, negative = decrease; note: potency is the fitted concentration of half-maximal effect; nearly all actives have a fitted effect of over 55% in size
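Human tau K18 P301L (15 uM unlabeled, 0.24 uM Alexa 594-labeled) in 100 mM sodium acetate pH 7 with 20 uM heparin, 6 hr at 37 C. ThT 30 uM added, 1 hr ambient; Alexa 594 FP and total fluorescence read at 555/632 nm.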
Sfp inh = blocks B. subtilis Sfp PPTase activity. Q9F4F7. Biochemical Sfp PPTase activity, qHTS. Potency, µM, for the others: largest response in the series, negative = inhibition, hits mostly inhibitors. 310,000 tested, 3.5% active;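 note: the enzyme is Sfp with the accession as filed and its product quenches rhodamine fluorescence; potency is the fitted concentration of half-maximal effect; 0% = enzyme reaction without inhibitor and -100% = no enzyme wells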
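Sfp 15 nM + cpd, 15 min RT; start w/ rhodamine-CoA 5 uM, BHQ-2-YbbR 12.5 uM (final); 50 mM Hepes pH 7.6, 10 mM MgCl2, 0.01% NP-40, 0.01% BSA; read 525/598 nm at 0 and 30 min.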
Tau fibril ThT = inhibitors of human tau fibril formation, thioflavin T binding; AID 1460; 270,000 tested, 2.1% active; Potency, µM (doses to about 57.4 µM), inactives show at the top dose activity, negative = inhibition, usual class: inhibitors; recombinant tau K18 P301L, heparin-induced fibrillization, ThT fluorescence; note: potency is the fitted concentration of half-maximal effect; nearly all actives have a fitted effect of over 55% in size
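Using a mix of unlabeled (15 uM) and Alexa 594-labeled (0.24 uM) tau K18 P301L, heparin-triggered fibrillization over 6 hr at 37 C was scored by ThT fluorescence.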
* hit, by the source's call; ? = inconclusive; / = no result given; [ ] = remark or other dose. Unless noted, calls come from the whole dose curve; as a rule, active = well fitted curve in the direction sought with a large enough effect; inconclusive = small, poorly fitted or top-dose-only effect, or another doubt; inactive = no such curve, though single readings can be large; an effect the other way counts as inactive or inconclusive. Unless noted, % is set by controls: 0 for no effect and ±100 for the full control effect.

SMILES	Tau fibril FP	Coupling enz	G9a block	Tau fluor counter	Sfp inh	Tau fibril ThT
O=C1COc2ccc(S(=O)(=O)N3CCCC3)cc2N1	/	0	-3%[59 µM]	/	7%	/
Cc1cc(C)c2nc(NC(=O)c3ccc(S(=O)(=O)N4CCCC4)cc3)sc2c1	?	/	12%[59 µM]	-18%	/	4%
COCC(=O)N1CCC2(CC1)CCN(C(c1ccccc1)c1ccccc1)CC2	/	1	8%[12.7 µM]	/	5%	/
Oc1ccc(/C=N/Nc2nc(-c3cccnc3)nc3ccccc23)c(O)c1	?	-5	5%[59 µM]	11µM*[quencher]	-13%	2.2µM*
Cc1c(Cc2ccccc2)sc(N)c1C(N)=O	?	-3	2µM*	-23%	40µM*	?
Cc1ccc(S(=O)(=O)N2CCN(C(=O)COC(=O)c3ccccn3)CC2)c(C)c1	/	/	45µM*	/	/	/
O=C(/C=C/c1cc[n+](CC(=O)c2ccc3cccc4c3c2CC4)cc1)c1ccc2cccc3c2c1CC3	-13%	-5	40µM*	?	35µM*	/
Cc1c2cnn(CC(=O)NCCc3ccccc3)c(=O)c2c(C)n1Cc1ccccc1Cl	-5%	/	-1%[59 µM]	-7%	/	-13%
CCN(CC)C(=O)CN1CCN(Cc2ccc3c(c2)OCO3)CC1	/	8	?	/	79µM*	/
CCOC(=O)CSc1nnc(-c2ccoc2C)n1-c1ccc(OCC)cc1	10%	0	?	-6%	56µM*	-10%
Cc1ccc2nc(-c3ccc(NC(=O)COC(=O)c4cncc(Br)c4)cc3)sc2c1	-9%	2	25µM*	-20%	-10%	?
CO[C@H]1COC(=O)C/C=C\[C@H](C)[C@@H](OC)COC(=O)[C@@H](C)NC(=O)C/C=C\[C@@H]1C	-1%[11.6 µM]	3	/	-6%[11.6 µM]	0%	-6%[11.5 µM]
CCOc1ccc(NC(=O)c2sc3nc4n(c(=O)c3c2C)CCCC4)cc1	-7%	/	16µM*	-6%	/	-11%
COC(=O)[C@H](C)NC(=O)/C=C/c1ccc(OC)cc1	-7%	2	71µM*	1%	?	-1%
Cc1c(C(=O)OCC2CCCO2)[nH]c2c1C(=O)CC(c1ccc(N(C)C)cc1)C2 (stereo not given)	2%	1	14µM*	-22%	-9%	?
Cc1cccc(OCCCCCn2ccnc2)c1	-7%	0	32µM*	0%	4%	-2%
COc1ccccc1N1CCN(c2ccc(-c3nc(-c4ccccc4)no3)cc2[N+](=O)[O-])CC1	5%	/	-35%[59 µM]	-14%	/	?
CC(=O)c1ccc(NC(=O)c2nc3ccccc3n(C)c2=O)cc1	-7%	/	-1%[59 µM]	-5%	/	?
COc1ccc(-c2csc(NC(=O)Nc3ccccc3)n2)cc1	/	1	-27%	/	12%	/
Brc1cccc(-c2nnc3sc(CNCc4ccco4)cn23)c1	2%	5	45µM*	-5%	8%	-5%
Cc1cccc(N2CC(C(=O)Nc3nnc(SCc4ccccn4)s3)CC2=O)c1 (stereo not given)	/	4	10µM*	/	?	/
CCOC(=O)C1=C(Cc2ccc(Cl)cc2)C(=O)c2ccccc2C1=O	?	-37*	2.5µM*	?	3.5µM*	14µM*
COC(=O)c1c(-c2cccs2)csc1NC(=O)c1cccnc1	2%	8	8%[59 µM]	-16%	?	-18%
COc1cc(-c2ccno2)ccc1S(=O)(=O)N1CCN(c2cccc(Cl)c2)CC1	-18%	/	3%[59 µM]	?	/	?
Cc1c(O)ccc(C(=O)CN2CCN(Cc3ccccc3)CC2)c1O	/	1	79µM*	/	-8%	/
SMILES	Tau fibril FP	Coupling enz	G9a block	Tau fluor counter	Sfp inh	Tau fibril ThT
Cc1ccnc2c1ccc1cccnc12	/	/	13µM*	/	/	/
CN1CCN(S(=O)(=O)c2cccc(C(=O)Nc3ccccc3N3CCCC3)c2)CC1	/	/	?	/	9%	/
CCSc1ncc(CO)c(N)n1	9%	2	38%	-8%	5%	-5%
CCCC(=O)Nc1nnc(-c2ccco2)s1	12%	-3	-6%[12.7 µM]	8%	32µM*	0%
Cc1ccccc1C(=O)NCC(=O)NNC(=O)c1cccc(Cl)c1	/	/	45%[12.7 µM]	/	/	/
Cc1cccc(N(Cc2cc(=O)[nH]c3ccccc23)C(=O)CCl)c1	/	2	5.6µM*	/	?	/
CN(C)CCCN(C(=O)CCOc1ccccc1)c1nc2ccc(F)cc2s1	2%	0	28µM*	1%	-21%	18%
Cc1ccccc1-n1c(Cn2c(=O)sc3ccccc32)nnc1SCC(=O)Nc1nccs1	6%	1	-4%[59 µM]	3%	13%	0%
CC(C)[C@@H](OCc1ccccc1)[C@H](C)/C=N\OC[C@@H](O)[C@@H]1O[C@@H]2OC(C)(C)O[C@@H]2[C@H]1O	-5%[11.6 µM]	-1	/	-3%[11.6 µM]	-2%	-8%[11.5 µM]
CCOC(=O)c1oc2ccccc2c1NC(=O)c1ccco1	/	/	?	/	8%	/
CN(C)c1ccc(NC(=O)C2(c3cccs3)CCOCC2)cc1	7%	/	2.8µM*	-11%	/	?
COc1cccc2cc(C(=O)Nc3ccc(S(=O)(=O)NCC4CCCO4)cc3)c(=O)oc12 (stereo not given)	-7%	4	/	-2%	-2%	/
COc1ccc(C(=O)CSc2nnc3ccccn23)cc1OC	-3%	2	2%[59 µM]	-3%	13%	-11%
CCCCN(CCCNC(=O)C1CCN(S(=O)(=O)CC)CC1)c1ccccc1	1%	-9	7.1µM*	10%	0%	10%
Cc1cccc(CN2C(=O)c3ccccc3Sc3ccc(C(=O)NCCCN4CCOCC4)cc32)c1	-8%	/	-16%	-21%	2%	-4%
COC(=O)c1ccccc1NC(=O)COC(=O)c1ccccc1N=Nc1ccc(N(C)C)cc1	17%	-1	8.9µM*	?	5%	4.5µM*
CSCCC(NC(=O)c1ccccc1)C(=O)NCCc1ccc2c(c1)OCCO2 (stereo not given)	/	/	-11%[2.33 µM]	/	/	/
O=C(/C=C/NCC(=O)c1ccccc1)c1ccc(Br)cc1	-8%	-1	6.3µM*	-25%	-29%	?

Screens as filed in PubChem.
